Measured values as given in PubChem BioAssay AID2842 (Southern Research Institute, 2010).
Out of some 24,000 compounds screened, about 1,200 (5%) were called active. Roughly 2% stayed inconclusive and do not appear here. These entries were drawn from the full list. Unmarked numbers belong to inactive results. How the calls were made is not given here.

Assay: Mycobacterium tuberculosis H37Rv growth inhibition, putative kinase inhibitor library, confirmatory dose response (AID 2842);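 further: bacteria incubated one week before Alamar blue readout; 0% = bacteria only wells and 100% = bacteria with high antibiotic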
Conditions: M. tuberculosis H37Rv growth inhibition; CC50: measured here: Vero cell cytotoxicity; inhibition: hits give high values

| Compound | inhibition [%] |
| --- | --- |
| O=c1[nH]c(NCc2ccc3c(c2)OCO3)nnc1Cc1ccc(F)cc1 | -0.653 |
| Nc1nc(SCC(=O)Nc2cccc(F)c2)[nH]c(=O)c1NC(=O)c1ccc(F)cc1 | -6.89 |
| COc1ccc(S(=O)(=O)Nc2cc3c4c(c2)CC(=O)N4CCC3)cc1 | 14.8 |
| Nc1nc(SCc2cccc(Cl)c2)[nH]c(=O)c1NC(=O)c1ccc(C(F)(F)F)cc1 | -5.65 |
| Cc1ccc(Nc2nc(-c3ccc(S(=O)(=O)N4CCC(Cc5ccccc5)CC4)cc3)cs2)cc1 | -2.1 |
| O=C1NC(=O)C(=Cc2nc(-c3ccc(Cl)cc3)n3ccccc23)C(=O)N1 | 15.3 |
| NC(=O)COc1ccc(/C=c2\sc3nc(-c4ccccc4Br)nn3c2=O)cc1 | -6.4 |
| Cc1ccc(NC(=O)c2cnc(SCC(=O)N3CCOCC3)n(C)c2=O)cc1 | 11.1 |
| COc1ccc(Cl)cc1C(=O)Nc1nnc(-c2ccc(Cl)cc2Cl)s1 | 0.42 |
| CC1CCc2c(C(=O)Nc3ccc(OC(F)(F)F)cc3)csc2C1 (stereo not given) | 7.32 |
| CCn1c(SCCc2ccccc2)nc2c1c(=O)[nH]c(=O)n2C | 16.5 |
| O=C(O)c1ccc(Nc2nc(-c3cccnc3)nc3ccccc23)cc1 | 5.44 |
| COc1ccc(OC)c(NC(=O)c2cnc3n(c2=O)CCS3)c1 | 10.9 |
| CCOC(=O)c1nn(-c2ccc(F)cc2)c(=O)c2c(NC(=O)C(CC)c3ccccc3)scc12 (stereo not given) | -11.7 |
| O=C(Nc1nc(-c2nc3ccccc3s2)cs1)c1ccc2ccccc2c1 | 3.09 |
| Cc1csc(NC(=O)CSc2nnc(CNC(=O)c3cccc(C(F)(F)F)c3)o2)n1 | -15.1 |
| COc1cc(C)c(S(=O)(=O)Nc2ccc(-n3c(C)nc4ccccc4c3=O)cc2C)cc1C | -7.48 |
| O=C(NNc1ncnc2c1cnn2-c1cccc(Cl)c1)c1cccc(Cl)c1 | 85 |
| O=C(CSc1nnc2ccc(-c3cccc([N+](=O)[O-])c3)nn12)NCc1ccco1 | 0.47 |
| CS(=O)(=O)c1ccc([N+](=O)[O-])c(NCCCC(=O)O)c1 | -6.3 |
| CCOc1ccccc1NC(=O)CSc1nnc(C)c(=O)n1N | -13.8 |
| O=C(Nc1nnc(-c2cccs2)o1)C(c1ccccc1)c1ccccc1 | 9.32 |
| C#CCn1c(=NC(=O)c2cccc([N+](=O)[O-])c2)sc2cccc(F)c21 | 13.5 |

| Compound | inhibition [%] |
| --- | --- |
| CCOC(=O)N1CCc2c(sc(NC(=O)c3ccc(Br)s3)c2-c2nc3ccccc3s2)C1 | 4.21 |
| Cn1c(=O)[nH]c(=O)c2c1nc(SCC(N)=O)n2CC(O)COc1ccc(Cl)cc1 (stereo not given) | -5.17 |
| Nc1nc2c(s1)CCCC2 | 16.9 |
| COC(=O)C(C)Sc1nnc(Cc2cc(=O)[nH]c(=O)[nH]2)n1-c1ccc(Cl)cc1 (stereo not given) | -6.18 |
| Cc1ccc(-n2c(=O)[nH]c3c(C(N)=O)nc(-c4ccc(C(C)C)cc4)nc32)cc1C | -7.6 |
| COc1ccc(-n2nc3c(c2NC(=O)Cc2cccs2)CSC3)cc1 | -3.68 |
| Cc1cccc(NC(=O)C2C(=O)CN(c3ccccc3)C2=O)c1 (stereo not given) | -3.29 |
| O=C(/C=C/c1ccccc1Cl)Nc1nc(-c2nc3ccccc3s2)cs1 | -0.67 |
| COc1ccc(OC)c(-c2nnc(NC(=O)C(C)Sc3ccccc3)s2)c1 (stereo not given) | -0.69 |
| COc1ccc(Nc2nc(N3CCN(c4cccc(Cl)c4)CC3)nc3nccnc23)cc1 | 9.83 |
| CCN(CC)CCCNc1ncnc2sc3c(c12)CC(C)CC3 (stereo not given) | 5.59 |
| COc1cc(C(=O)NC(=S)Nc2cccc3c2C(=O)NC3=O)cc(OC)c1OC | -8.66 |
| Cn1c(=O)c2c(nc(SCCN3CCOCC3)n2Cc2ccccc2)n(C)c1=O | 0.8 |
| COc1ccc(C(=O)c2cn(CC(=O)Nc3ccc(F)cc3)c3ccc(F)cc3c2=O)cc1 | 9.54 |
| CC1(C)Cc2c(sc(NC(=O)/C=C/c3ccccc3)c2C#N)C(C)(C)N1 | -4.69 |
| COc1ccc(CC(=O)NCCc2cc3ccc(C)cc3[nH]c2=O)cc1OC | 11.1 |
| CC1(C)COc2ccc(NC(=O)Cc3cccs3)cc2NC1=O | 6.11 |
| CCS(=O)(=O)c1cccc(C(=O)Nc2sc(C)c(C)c2C(=O)NC)c1 | -4.86 |
| CCOC(=O)N1CCN(C(=O)COc2cccc3c2CCN(CC)C3=O)CC1 | -2.11 |
| Cn1c(Cn2c(=O)sc3ccccc32)nnc1SCC(=O)Nc1ccc2c(c1)OCO2 | -4.61 |
| CC(C)N1CCc2c(sc(NC(=O)c3ccccc3Oc3ccccc3)c2C(N)=O)C1 | 81.6 |
| COC(=O)c1c(NC(=O)c2ccccc2)sc2c1CC(C)(C)NC2(C)C | 16.8 |
| Cc1ccc(NC(=O)CSc2nccn(-c3ccc(F)cc3)c2=O)c(C)c1 | -11.8 |

| Compound | inhibition [%] |
| --- | --- |
| CNC(=O)C(=O)c1c[nH]c2ccccc12 | 4.99 |
| CC1CCCCN1c1ncnc(N)c1[N+](=O)[O-] (stereo not given) | 1.66 |
| CC1(C)Cc2c(sc(NC(=O)c3cccc(F)c3)c2C#N)C(C)(C)N1 | -10.1 |
| Cc1nnc(SCc2ccc([N+](=O)[O-])cc2)n(N)c1=O | 1.18 |
| O=C1/C(=C/c2ccc(Br)cc2)Oc2cc(O)ccc21 | 8.31 |
| COc1ccc(CNc2nc3c(-c4ccc(Cl)cc4)nnn3c3ccccc23)cc1 | 4.87 |
| O=C(Nc1nc2c(cc3c4c(cccc42)CC3)s1)C(c1ccccc1)c1ccccc1 | 10.3 |
| Cc1cc(OC(=O)C23CC4CC(CC(C4)C2)C3)c([N+](=O)[O-])c(=O)[nH]1 | 2.01 |
| C=CCn1c(N(C)C)nc2c1c(=O)[nH]c(=O)n2C | -2.63 |
| CCOc1ccccc1NC(=O)c1oc2ccccc2c1NC(=O)COc1ccccc1 | 10.5 |
| COc1ccc(Cn2cc(C(=O)c3ccc(Cl)cc3)c(=O)c3cc4c(cc32)OCCO4)cc1 | 14.9 |
| CCOc1ccc(C(=O)Nc2c3c(nn2C(C)(C)C)CS(=O)C3)cc1 (stereo not given) | 6.89 |
| CCCC(=O)Nc1nnc(-c2cccc(C)c2)s1 | 5.77 |
| COC(=O)c1ccc(NC(=O)CSc2nnc(C)c(=O)n2N)cc1 | 6.15 |
| Cc1ccc(NC(=O)CSc2nnc(CCC(=O)O)c(=O)[nH]2)cc1C | -8.56 |
| O=c1cnnc(N/N=C/c2ccc(O)cc2O)[nH]1 | 45.3 |
| O=C1C(=O)N(CCCN2CCOCC2)C(c2cccc(F)c2)/C1=C(\O)c1ccncc1 (stereo not given) | -3.95 |
| CCOc1ccc(N2CC(NC(=O)Nc3cccc(C)n3)CC2=O)cc1 (stereo not given) | 8.06 |
| O=S(=O)(Nc1cc(Sc2ncn[nH]2)c(O)c2ccccc12)c1ccc(F)cc1 | -6.45 |
| COc1ccccc1NC(=O)CCCN1C(=O)c2cccc3cccc(c23)C1=O | 16.8 |
| COc1ccccc1NC(=O)c1oc2ccccc2c1NC(=O)c1ccc(Cl)c([N+](=O)[O-])c1 | 3.99 |
| COc1ccc(OCC(=O)N/N=C/c2ccccc2O)cc1 | -13 |
| O=C(/C=C/c1cccs1)Nc1nncs1 | -2.33 |

| Compound | inhibition [%] |
| --- | --- |
| COc1cccc2c1OC(c1ccncc1)N1N=C(c3cc(C)ccc3O)CC21 (stereo not given) | 0.62 |
| Cc1ccccc1NC(=O)CSc1nnc(Cn2c(=O)sc3ccccc32)n1C | -1.23 |
| COc1ccc(-n2c(=O)[nH]c3c(C(N)=O)nc(-c4ccncc4)nc32)cc1 | 1.06 |
| CC(C)c1nnc(SCc2c(Cl)ccc(Cl)c2Cl)n1N | -13.8 |
| O=C(Nc1ccc2c(c1)OCO2)c1cnc2n(c1=O)CCS2 | 0.45 |
| Cc1nnc(NC(=O)CSc2nc3c(c(=O)n2-c2ccccc2)SCC3)s1 | -2.21 |
| Cc1oc2c(CN3CCN(C)CC3)c(O)ccc2c(=O)c1-c1nc2ccccc2s1 | -15.1 |
| Cc1ccc(CSc2nc3c([nH]2)c(=O)n(C)c(=O)n3C)cc1 | 6.64 |
| NC(=O)c1oc2ccccc2c1NC(=O)c1ccc(Cl)s1 | 14.6 |
| Nc1nc(SCC(=O)Nc2ccc(F)cc2F)[nH]c(=O)c1NC(=O)c1ccc(Br)cc1 | -9.37 |
| Cc1cc2nnc(SCC(=O)Nc3ccccc3)n2c2ccccc12 | 0.4 |
| COc1cccc(NC(=O)Nc2nc3c(s2)C(=O)CC(C)(C)C3)c1 | 8.4 |
| CCN(c1ncnc(N)c1[N+](=O)[O-])C1CCCCC1 | 5.41 |
| COc1ccc(NC(=O)CSc2nnc3ccc(-c4ccncc4)nn23)cc1 | -9.39 |
| O=C(CSc1nnc2[nH]c(=O)ccn12)Nc1ccc([N+](=O)[O-])cc1 | -13.1 |
| CN(CCC#N)c1ccc(C=C2C(=O)NC(=S)NC2=O)cc1 | 5.58 |
| COC(=O)C1=C(C)NC(=O)NC1c1ccc(Cl)cc1 (stereo not given) | 1.95 |
| CC(C)CCSc1nc2c(c(=O)[nH]c(=O)n2C)n1CC(O)COc1ccc(Cl)cc1 (stereo not given) | 21.4 |
| COc1cccc(N2CC(C)Cn3c2nc2c3c(=O)[nH]c(=O)n2C)c1 (stereo not given) | 0.57 |
| CC1Cc2nc(SCc3ccccn3)n(-c3ccc(F)cc3)c(=O)c2S1 (stereo not given) | 20 |
| Cc1cccc(-n2ccnc2SCC(=O)Nc2nc3ccccc3s2)c1C | 4.43 |
